The record followed here is the supplement of paper PMC10849652.

About 7,900 targets were measured; listed, in parts, are those with a hit and a random draw of the rest. About 0.6% of all pairs of compound and target were hits. Unmarked numbers belong to inactive results.

What all share (experiment): log2 fold change, soluble protein after heating vs DMSO (PISA); higher = thermal stabilisation; K562 cells, 10 uM, 30 min; active = over 0.2 and 3.5 SD of the protein, either way, in both replicates (recomputed)
Compound in one experiment: C#Cc1cccc(Nc2ncnc3cc(OCCOC)c(OCCOC)cc23)c1 [erlotinib]
The method in brief: (§1)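 Soluble protein was defined as the supernatant after 21,000xg for 90 min. It came from K562 cells at 2×10^6 cells/mL given 10 μM compound for 30 min, heated in aliquots for 3 min across 48°C-58°C, pooled, and extracted in PBS with 0.5% NP-40 at 4°C, and was quantified by TMTpro 16plex LC-MS/MS with equalised channel sums. Thermal stability against control samples, from duplicates, is reported as log2 fold change.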

Compound in experiment [1]: C/C(=N\NC(=O)C1=CC(=CC=C1)S(=O)(=O)N2CCOCC2)/C3=C(C=CC(=C3)Cl)O
The method in brief:
as §1

Compound in experiment [2]: C1=CC(=C(C=C1Cl)C2=NC3=NC=CN=C3C(=N2)NC4=CC=NC=C4)F
The method in brief: as §1

Compound in experiment [3]: C1=CC(=CC=C1C2=NC3=C(N2)C=C(C=C3)C(=O)N)OC4=CC=C(C=C4)Cl
Put shortly: as §1

Compound in experiment [4]: C1=CC2=C(C=CC(=C2)/C=C\3/C(=O)NC(=NCC4=CC=CS4)S3)N=C1
Put shortly:
as §1

Compound in experiment [5]: C1=CC2=NC=CN=C2C=C1/C=C/3\C(=O)NC(=O)S3
Put shortly: as §1

Compound in experiment [6]: C1=CC=C(C=C1)C2=NC(=C(N2)C3=CC=NC=C3)C4=CC(=C(C=C4)Cl)O
Put shortly: as §1

Compound in experiment [7]: C1=CC=C2C(=C1)C3=NNC4=CC=CC(=C43)C2=O
The method in brief: as §1

Compound in experiment [8]: C1CCN(C1)C(=O)NC2=CC=CC(=C2)NC3=NC=C(C(=N3)NCCC4=CN=CN4)Br
The method in brief: as §1

Compound in experiment [9]: C1CN(CCC1(CC2=CC=C(C=C2)Cl)N)C3=NC=NC4=C3C=CN4
Put shortly:
as §1

Sequence of UniProt O43427 (O43427 whole entry, looked up): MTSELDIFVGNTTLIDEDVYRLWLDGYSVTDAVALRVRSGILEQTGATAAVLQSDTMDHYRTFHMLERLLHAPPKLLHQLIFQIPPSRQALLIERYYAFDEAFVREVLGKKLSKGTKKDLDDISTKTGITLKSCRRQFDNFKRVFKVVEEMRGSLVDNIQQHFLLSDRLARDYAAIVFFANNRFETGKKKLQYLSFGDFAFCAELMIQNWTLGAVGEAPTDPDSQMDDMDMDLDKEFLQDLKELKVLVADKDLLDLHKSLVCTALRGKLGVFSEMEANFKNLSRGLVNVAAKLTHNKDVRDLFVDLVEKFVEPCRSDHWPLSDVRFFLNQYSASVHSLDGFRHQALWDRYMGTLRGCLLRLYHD
Sequence of UniProt Q70Z53 (Q70Z53 whole entry, looked up): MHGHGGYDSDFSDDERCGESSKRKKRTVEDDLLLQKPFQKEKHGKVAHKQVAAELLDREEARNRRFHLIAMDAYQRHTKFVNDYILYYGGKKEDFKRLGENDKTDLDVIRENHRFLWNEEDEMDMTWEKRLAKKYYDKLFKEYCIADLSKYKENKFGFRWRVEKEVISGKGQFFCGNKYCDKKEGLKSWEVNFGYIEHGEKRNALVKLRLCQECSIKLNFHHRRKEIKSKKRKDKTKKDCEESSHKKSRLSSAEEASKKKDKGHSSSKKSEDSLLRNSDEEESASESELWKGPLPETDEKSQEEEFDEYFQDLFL
Sequence of UniProt P54803 (P54803 whole entry, looked up): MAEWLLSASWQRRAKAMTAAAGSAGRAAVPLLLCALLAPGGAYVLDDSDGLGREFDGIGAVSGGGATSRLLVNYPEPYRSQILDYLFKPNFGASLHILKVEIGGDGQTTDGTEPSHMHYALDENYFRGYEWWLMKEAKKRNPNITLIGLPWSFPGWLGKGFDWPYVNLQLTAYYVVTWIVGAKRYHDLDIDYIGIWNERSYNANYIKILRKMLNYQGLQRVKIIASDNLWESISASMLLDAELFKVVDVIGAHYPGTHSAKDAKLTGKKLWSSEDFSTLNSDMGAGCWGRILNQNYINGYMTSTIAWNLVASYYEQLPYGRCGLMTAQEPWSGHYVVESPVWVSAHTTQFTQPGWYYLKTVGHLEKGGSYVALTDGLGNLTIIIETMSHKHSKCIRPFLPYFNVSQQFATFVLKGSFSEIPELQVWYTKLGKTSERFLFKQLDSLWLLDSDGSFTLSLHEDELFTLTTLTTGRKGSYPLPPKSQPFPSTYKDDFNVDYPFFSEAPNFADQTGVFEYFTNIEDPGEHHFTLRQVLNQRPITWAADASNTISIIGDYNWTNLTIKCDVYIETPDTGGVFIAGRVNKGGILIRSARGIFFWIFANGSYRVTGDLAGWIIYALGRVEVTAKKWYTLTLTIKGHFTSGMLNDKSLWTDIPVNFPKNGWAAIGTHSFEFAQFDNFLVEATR
Sequence of UniProt Q658Y4 (Q658Y4 whole entry, looked up): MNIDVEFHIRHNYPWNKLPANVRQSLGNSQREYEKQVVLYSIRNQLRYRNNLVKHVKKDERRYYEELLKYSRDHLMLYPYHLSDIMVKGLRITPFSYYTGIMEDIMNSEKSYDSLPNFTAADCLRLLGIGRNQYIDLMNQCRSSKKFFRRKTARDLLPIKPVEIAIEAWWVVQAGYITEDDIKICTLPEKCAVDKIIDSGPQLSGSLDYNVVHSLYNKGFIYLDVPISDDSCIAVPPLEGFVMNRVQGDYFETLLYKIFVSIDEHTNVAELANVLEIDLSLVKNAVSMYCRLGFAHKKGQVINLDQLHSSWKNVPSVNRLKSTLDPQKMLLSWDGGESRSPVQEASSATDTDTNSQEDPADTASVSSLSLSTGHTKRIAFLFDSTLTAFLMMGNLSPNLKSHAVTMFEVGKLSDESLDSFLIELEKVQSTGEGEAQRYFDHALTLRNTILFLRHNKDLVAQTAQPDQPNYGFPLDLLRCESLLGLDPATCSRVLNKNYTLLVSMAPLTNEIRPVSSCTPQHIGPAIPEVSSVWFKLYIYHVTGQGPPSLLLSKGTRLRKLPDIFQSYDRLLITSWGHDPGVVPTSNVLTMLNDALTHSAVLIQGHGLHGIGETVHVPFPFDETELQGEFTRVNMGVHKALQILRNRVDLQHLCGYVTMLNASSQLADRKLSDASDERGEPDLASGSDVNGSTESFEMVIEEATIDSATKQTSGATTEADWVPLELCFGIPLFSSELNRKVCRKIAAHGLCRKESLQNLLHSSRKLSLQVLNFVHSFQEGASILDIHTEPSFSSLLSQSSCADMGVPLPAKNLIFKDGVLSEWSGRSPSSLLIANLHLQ
Sequence of UniProt Q8N2G8 (Q8N2G8 whole entry, looked up): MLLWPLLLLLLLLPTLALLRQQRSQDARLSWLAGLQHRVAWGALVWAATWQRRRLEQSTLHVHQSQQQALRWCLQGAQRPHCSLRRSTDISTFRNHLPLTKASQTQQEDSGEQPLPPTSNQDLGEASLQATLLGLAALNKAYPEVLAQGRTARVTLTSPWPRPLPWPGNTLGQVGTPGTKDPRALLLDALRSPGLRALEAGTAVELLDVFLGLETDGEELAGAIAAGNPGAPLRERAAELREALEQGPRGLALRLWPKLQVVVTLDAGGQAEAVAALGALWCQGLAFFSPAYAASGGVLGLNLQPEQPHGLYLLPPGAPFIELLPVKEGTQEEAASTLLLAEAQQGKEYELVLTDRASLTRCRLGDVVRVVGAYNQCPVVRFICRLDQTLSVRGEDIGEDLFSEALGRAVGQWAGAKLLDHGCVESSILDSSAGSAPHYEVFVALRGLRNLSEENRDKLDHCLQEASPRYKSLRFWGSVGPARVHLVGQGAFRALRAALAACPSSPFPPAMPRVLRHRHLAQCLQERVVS
Sequence of UniProt Q53GQ0 (Q53GQ0 whole entry, looked up): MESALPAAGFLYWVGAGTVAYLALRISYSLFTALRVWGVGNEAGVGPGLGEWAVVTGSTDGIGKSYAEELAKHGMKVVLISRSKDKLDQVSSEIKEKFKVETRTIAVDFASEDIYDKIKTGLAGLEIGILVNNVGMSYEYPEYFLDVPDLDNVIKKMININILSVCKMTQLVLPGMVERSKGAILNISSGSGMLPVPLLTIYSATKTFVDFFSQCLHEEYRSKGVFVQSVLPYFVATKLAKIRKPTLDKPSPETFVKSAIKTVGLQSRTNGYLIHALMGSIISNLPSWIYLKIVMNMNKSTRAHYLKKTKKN
Sequence of UniProt Q9BUP3 (Q9BUP3 whole entry, looked up): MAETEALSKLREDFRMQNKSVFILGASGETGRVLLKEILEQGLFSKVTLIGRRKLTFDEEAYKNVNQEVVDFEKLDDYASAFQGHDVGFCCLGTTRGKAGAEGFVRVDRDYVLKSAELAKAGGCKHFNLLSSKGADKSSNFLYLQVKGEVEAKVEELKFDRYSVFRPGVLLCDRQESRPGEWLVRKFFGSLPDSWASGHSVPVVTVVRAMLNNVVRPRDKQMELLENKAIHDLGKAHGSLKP
Sequence of UniProt Q9UKD1 (Q9UKD1 whole entry, looked up): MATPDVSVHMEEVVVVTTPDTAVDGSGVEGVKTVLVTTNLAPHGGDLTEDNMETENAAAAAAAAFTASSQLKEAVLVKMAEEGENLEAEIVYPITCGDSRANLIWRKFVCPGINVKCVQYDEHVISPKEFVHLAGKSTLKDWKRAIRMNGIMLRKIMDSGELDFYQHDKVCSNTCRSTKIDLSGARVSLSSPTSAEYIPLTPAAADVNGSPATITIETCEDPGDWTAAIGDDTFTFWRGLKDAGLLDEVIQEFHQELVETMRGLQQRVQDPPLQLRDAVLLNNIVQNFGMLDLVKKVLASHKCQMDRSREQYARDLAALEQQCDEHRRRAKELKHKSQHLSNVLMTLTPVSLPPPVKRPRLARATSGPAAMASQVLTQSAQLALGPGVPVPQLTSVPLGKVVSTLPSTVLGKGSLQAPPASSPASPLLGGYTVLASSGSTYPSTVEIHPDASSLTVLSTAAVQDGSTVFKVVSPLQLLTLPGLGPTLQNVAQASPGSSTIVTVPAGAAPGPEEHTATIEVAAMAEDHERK
Sequence of UniProt Q9UQC2 (Q9UQC2 whole entry, looked up): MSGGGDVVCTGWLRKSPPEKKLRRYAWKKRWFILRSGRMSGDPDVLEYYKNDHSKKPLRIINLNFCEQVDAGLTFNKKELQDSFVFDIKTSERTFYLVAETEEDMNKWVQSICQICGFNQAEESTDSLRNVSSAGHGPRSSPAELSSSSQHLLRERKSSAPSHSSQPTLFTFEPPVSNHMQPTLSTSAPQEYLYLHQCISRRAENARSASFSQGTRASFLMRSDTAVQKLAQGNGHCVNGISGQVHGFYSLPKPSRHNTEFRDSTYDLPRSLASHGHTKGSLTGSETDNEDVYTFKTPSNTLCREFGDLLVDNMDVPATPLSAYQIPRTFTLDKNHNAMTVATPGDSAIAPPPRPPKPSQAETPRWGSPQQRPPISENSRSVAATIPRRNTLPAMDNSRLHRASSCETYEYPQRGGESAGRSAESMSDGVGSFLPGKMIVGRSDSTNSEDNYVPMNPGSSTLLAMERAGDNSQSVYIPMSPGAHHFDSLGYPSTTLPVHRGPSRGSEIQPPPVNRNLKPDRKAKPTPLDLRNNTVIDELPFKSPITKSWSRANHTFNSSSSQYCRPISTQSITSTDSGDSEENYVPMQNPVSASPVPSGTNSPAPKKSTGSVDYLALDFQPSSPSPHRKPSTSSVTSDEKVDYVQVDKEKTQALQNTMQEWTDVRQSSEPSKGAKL
Sequence of UniProt P07910 (P07910 whole entry, looked up): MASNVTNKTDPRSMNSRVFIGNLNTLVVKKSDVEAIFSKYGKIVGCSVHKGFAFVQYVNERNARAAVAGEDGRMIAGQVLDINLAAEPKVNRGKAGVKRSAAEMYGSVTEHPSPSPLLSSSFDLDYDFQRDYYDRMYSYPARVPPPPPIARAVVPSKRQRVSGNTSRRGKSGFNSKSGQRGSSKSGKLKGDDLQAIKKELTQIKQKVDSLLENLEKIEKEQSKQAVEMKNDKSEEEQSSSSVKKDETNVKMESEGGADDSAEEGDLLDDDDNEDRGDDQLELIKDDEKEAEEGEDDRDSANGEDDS
Sequence of UniProt Q8IVP5 (Q8IVP5 whole entry, looked up): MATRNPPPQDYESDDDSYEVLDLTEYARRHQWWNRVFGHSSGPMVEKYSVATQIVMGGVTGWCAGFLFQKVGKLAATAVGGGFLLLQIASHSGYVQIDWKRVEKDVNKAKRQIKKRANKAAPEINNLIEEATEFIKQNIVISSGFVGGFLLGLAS

Consider FIBP (UniProt O43427), for which the log2 fold change with erlotinib is 0.023; in experiment [1] it was 0.088; in [2], 0.011; in experiment [3], -0.002; in experiment [4], 0.107; in [5] it was -0.023. Further, the log2 fold change in [6] is -0.032; in [7], 0.011; in experiment [8], -0.144; in experiment [9], 0.125.

For HTATIP2 isoform 3 (UniProt Q9BUP3), the log2 fold change in the experiment with erlotinib is 0.016; in experiment [1], 0.112; in experiment [2], 0.016; in experiment [3] it was -0.02; in experiment [4], -0.143; in [5] it was 0.005. Besides, the log2 fold change in [6] was 0.012; in experiment [7], 0.033; in [8], -0.039; in [9] it was 0.005.

For the target GHDC (UniProt Q8N2G8), the log2 fold change with erlotinib was 0.062; in [1], 0.046; in experiment [2], -0.002; in experiment [3] it was 0.013; in experiment [4], 0.011; in experiment [5] it was 0.003. The log2 fold change in experiment [6] is -0.021; in experiment [7], -0.008; in experiment [8], -0.009; in experiment [9], 0.06.

GEMIN5 (UniProt Q8TEQ6): the log2 fold change with erlotinib was -0.007; in [1] it was 0.066; in experiment [2], -0.049; in experiment [3] it was 0.023; in experiment [4], 0.037; in experiment [5] it was 0.045. The log2 fold change in [6] is 0.01; in experiment [7], 0.01; in experiment [8] it was 0.015; in experiment [9], 0.017.

For the target FAM91A1 (UniProt Q658Y4), the log2 fold change with erlotinib is 0.005; in [1], 0.019; in experiment [2], 0.168; in experiment [3], 0.082; in experiment [4], 0.019; in experiment [5], -0.017. The log2 fold change in experiment [6] was -0.033; in experiment [7], 0.069; in experiment [8], -0.057; in experiment [9], -0.152.

In the case of GALC (UniProt P54803), the log2 fold change with erlotinib is -0.023; in experiment [1] it was -0.002; in [2] it was -0.051; in experiment [3], 0.041; in [4], 0.009; in experiment [5], 0.028. Also, the log2 fold change is -0.017 in experiment [6], -0.011 in experiment [7], -0.032 in experiment [8] and 0.08 in experiment [9].

Take HSD17B12 (UniProt Q53GQ0): the log2 fold change with erlotinib is 0.004; in experiment [1], 0.067; in experiment [2] it was 0.02; in [3] it was 0.346 (active); in [4], 0.025; in experiment [5], -0.012. The log2 fold change in experiment [6] was 0.027; in [7] it was 0.064; in experiment [8], -0.028; in [9], 0.124.

As for GMEB2 (UniProt Q9UKD1), the log2 fold change in the experiment with erlotinib is 0.003; in experiment [1] it was 0.039; in experiment [2], 0.168; in experiment [3] it was 0.004; in experiment [4] it was -0.009; in [5] it was 0.047. The log2 fold change in experiment [6] is -0.022; in experiment [7], -0.117; in [8], -0.105; in experiment [9] it was 0.024.

As for FANCD2 isoform 1 (UniProt Q9BXW9), the log2 fold change is 0.077 in the experiment with erlotinib; 0.075 in experiment [1]; -0.003 in experiment [2]; 0.012 in [3]; 0.145 in experiment [4]; 0.02 in experiment [5]. In addition, the log2 fold change was 0 in experiment [6], -0.012 in [7], -0.008 in [8] and 0.02 in experiment [9].

With HNRNPC isoform 2 (UniProt P07910), the log2 fold change is 0.093 with erlotinib; -0.349 in [1]; -0.682 in [2]; 0.204 in experiment [3]; 0.025 in experiment [4]; 0.188 in experiment [5]. Further, the log2 fold change in experiment [6] is -0.172; in [7] it was -0.164; in experiment [8], 0.087; in [9], -0.385.

For the target HSPA8 (UniProt E9PN89), the log2 fold change is 0.051 with erlotinib; -0.193 in experiment [1]; -0.191 in experiment [2]; -0.061 in experiment [3]; 0.358 in [4]; 0.06 in [5]. Besides, the log2 fold change in experiment [7] was -0.133; in experiment [8] it was 0.267; in experiment [9], -0.027.

GAK (UniProt O14976): the log2 fold change in the experiment with erlotinib was 0.64; in experiment [1], -0.78; in experiment [2], -0.133; in experiment [3] it was -0.821; in [4], 0.527; in [6] it was 0.639. The log2 fold change was 0.955 in experiment [7], 1.08 in experiment [8] and -0.265 in experiment [9].

For the target HBZ, A0A494C057, the log2 fold change in the experiment with erlotinib was 0.141; in experiment [3], -0.062; in [5] it was -0.055.

Regarding GAB2 (UniProt Q9UQC2), the log2 fold change was -0.035 with erlotinib; 0.149 in experiment [1]; -0.033 in experiment [2]; 0.231 in experiment [3]; -0.04 in [4]; -0.294 in experiment [6]. The log2 fold change in experiment [7] is -0.196; in [8], -0.29; in experiment [9], 0.012.

For HNRNPK isoform 3 (UniProt P61978), the log2 fold change in the experiment with erlotinib is 0.101; in [2], -0.102; in experiment [3], -0.032; in experiment [5], 0.06; in experiment [6] it was -0.024; in [8], -0.027. For the same target, the log2 fold change in experiment [9] is -0.052.

FUNDC1 (UniProt Q8IVP5): in experiment [5], the log2 fold change was 0.597 (active).

With IGF2 isoform 3 (UniProt P01344), the log2 fold change in the experiment with erlotinib was -0.098; in [3] it was 0.028.

Regarding FRA10AC1 isoform 3 (UniProt Q70Z53), the log2 fold change with erlotinib is -0.02; in experiment [1], 0.053; in experiment [2] it was -0.059; in experiment [3], -0.12; in experiment [4] it was -0.305; in experiment [5], 0.033. In addition, the log2 fold change in [7] was -0.154; in experiment [8] it was -0.067; in [9], 0.126.
